# ± gives the standard deviation of the averaged measurements.
# Tested on: HCI09 (cells of a triple-negative luminal androgen receptor type breast cancer xenograft)
# Assay: cell viability (% of vehicle); higher = less cytotoxic
# Conditions: 10 µM; 72 h
# 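Further: PDX cells carrying CMV promoter-driven luciferase, viability read as total photon flux per second by IVIS imaging following D-luciferin, vehicle control 0.1% DMSO.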
row,SMILES,cell viability
1,CCCNC(C)C(=O)Nc1ccccc1C.Cl (configuration not stated) [Prilocaine hydrochloride],112.29 ± 0.067
2,CN(C)CCC=C1c2ccccc2CCc2ccccc21.Cl [Amitriptyline HCl],87.6 ± 6.1
3,CN1CCC(=C2c3ccccc3CC(=O)c3sccc32)CC1.O=C(O)C=CC(=O)O [Ketotifen Fumarate],135 ± 31
4,CCOc1ccc2ccccc2c1C(=O)NC1C(=O)N2C1SC(C)(C)C2C(=O)[O-].O.[Na+] (configuration not stated) [Nafcillin Sodium],109 ± 6
5,Nc1ccc(S(=O)(=O)c2ccc(N)cc2)cc1 [Dapsone],111 ± 3.1
6,Nc1nc(=O)c2ncn(COC(CO)CO)c2[nH]1 [Ganciclovir],94.8 ± 2
7,FC(F)(F)c1ccc(C=Cc2nc(COc3ccc(CCCCn4ccnn4)cc3)co2)cc1 [Mubritinib (TAK 165)],26.1 ± 3.1
